In PubChem BioAssay AID489036 (National Center for Advancing Translational Sciences (NCATS), 2010):
Results filed as inconclusive are left out. A number with no mark means an inactive call. Activity calls are given as the source filed them. Calls follow the shape of the dose curve; as a rule, active = well fitted inhibition curve with a large enough effect; inconclusive = small, poorly fitted or top-dose-only effect, or effect the other way; inactive = flat fitted curve, though single readings scatter.

test: VP16 selectivity assay for inhibitors of ROR gamma transcriptional activity; details: Drosophila Schneider Gal4-VP16 UAS-luciferase reporter, 20 h; series mostly up to 92.2 µM; activity change, negative = inhibition: at the top concentration
From the text: NIH Molecular Libraries Probe Production Network [MLPCN] NIH Chemical Genomics Center [NCGC] MLPCN Grant: R03 DA026211-01 Assay Provider: Dan Littman, New York University Assay Overview: The retinoic acid-related orphan receptor (ROR) gamma is a transcription factor that has a central role in the differentiation of Th17 cells, a subset of T helper cells that secrete the inflammatory cytokines IL-17, IL-17F, and IL-22. Th17 cells have been implicated in graft versus host disease, autoimmune disease and asthma. ROR gamma is induced in naive T helper cells in the presence of TGF-beta combined with IL-6, IL-21, or IL-23, and thereafter directs the expression of the Th17 lineage cytokines. To identify nonspecific inhibitors, a Drosophila Schneider cell line was stably transfected with two vectors: a gene expressing a fusion of the Gal4 DNA binding domain and VP16 transactivation domain under the control of the metallothionine promoter and a Photinus luciferase reporter regulated by the Gal4 binding site enhancer, UAS. […] Small molecule inhibitors that inhibit components common to the RORgt and VP16 assays, such as the Gal4 DNA binding domain or the UAS luciferase reporter, will be active in both assays and thus scored as nonspecific.
Assay Protocol Summary: For screening, 600 cells in 4 uL/well were dispensed into white solid 1536-well plates (Grenier) using a solenoid-based dispenser. Following transfer of 23 nL compound or DMSO vehicle by a pin tool, the plates were incubated 1 hr at ambient temperature, and 1 uL/well copper sulfate (700 uM final concentration) was added. The plates were centrifuged 15 s at 1000 RPM and incubated 20 hr at ambient temperature. After addition of 1.5 uL Photinus luciferase detection reagent, the plates were incubated 10 min at ambient temperature and then read by an ViewLux (Perkin Elmer) to detect luminescence.

Compound	Potency	activity change, negative = inhibition [%]
CCOc1ncccc1C(=O)OCC(=O)Nc1ccc(-c2nc3ccc(C)cc3s2)cc1	2.57 µM (active)	–
CCNC(=O)CCc1nc(-c2ccc(C(C)(C)C)cc2)no1	5.75 µM (active)	–
COc1cc(OC)c(C(c2ccccc2)C(C)(C)C(=O)N2CC(C)CC(C)C2)c(OC)c1 (stereo not given)	18.2 µM (active)	–
COc1cc(O)c(C(CC(=O)N2CCCC(C(=O)N3CCCCC3)C2)c2ccc3c(c2)OCO3)c(OC)c1 (stereo not given)	–	6.67
Cc1cc(C)nc(-n2nc(C)cc2NC(=O)CNC(C)c2ccccc2)n1 (stereo not given)	18.2 µM (active)	–
COc1cc(O)c(C(CC(=O)Nc2ccc(C)cc2)c2ccc3c(c2)OCO3)c(OC)c1 (stereo not given)	40.7 µM (active)	–
COc1cc(O)c(CCC(=O)N2CCCC(C)C2)c(OC)c1 (stereo not given)	–	7.03
Cc1nn(-c2cc(C)c3ccccc3n2)c2c1C1C(C2)C1(C)C (stereo not given)	22.9 µM (active)	–
COc1ccccc1C(CC(=O)N1C[C@H](C)C[C@H](C)C1)c1ccccc1 (stereo not given in full)	32.3 µM (active)	–
CCn1cc(C(=O)O)c(=O)c2cnc(N3CCN(C(=S)NC(=O)c4ccccc4)CC3)nc21	20.4 µM (active)	–
COc1cc(O)c(C(CC(=O)N2CCCC(CO)C2)c2ccc3c(c2)OCO3)c(OC)c1 (stereo not given)	–	-18.2
CC(C)[C@H](NC(=O)C1CCN(C(=O)[C@@H]2CCCN2C(=O)OC(C)(C)C)CC1)C(=O)NCc1ccc(F)cc1	–	13
CCC(=O)C1CCCN(C(=O)CC(c2ccc3c(c2)OCO3)c2c(O)cc(OC)cc2OC)C1 (stereo not given)	–	0.385
CCOc1ccc(O)c(C(CC(=O)N2CCCC(C)C2)c2ccc3c(c2)OCO3)c1 (stereo not given)	–	-27.7
COc1ccc(C(CC(=O)N2CCCC(C)C2)c2ccc3c(c2)OCO3)c(O)c1 (stereo not given)	–	-16.5
COc1ccc(C(=O)Nc2cc(-c3ccc(C)cc3)no2)cc1	–	-29
O=C(CCCN1C(=O)/C(=C/c2ccccc2Cl)SC1=S)Nc1cccnc1	28.8 µM (active)	–
COc1cc(O)c(C(CC(=O)N2CCCC(C)C2)c2cccc3ccccc23)c(OC)c1 (stereo not given)	–	-28.4
COc1cc(O)c(C(CC(=O)N2CCC[C@H](C)C2)c2ccc3c(c2)OCO3)c(OC)c1 (stereo not given in full)	inactive	–
CC(C)(C)OC(=O)N1CCC[C@H]1C(=O)N1CCC(C(=O)N[C@H](Cc2ccccc2)C(=O)NCc2ccc(F)cc2)CC1	–	-14.9

Compound	Potency	activity change, negative = inhibition [%]
COc1cc(O)c(C(CC(=O)N2CC(C)CC(C)C2)c2ccc(O)cc2)c(OC)c1 (stereo not given)	–	12.5
CCCCNC(=O)CC(c1ccc2c(c1)OCO2)c1c(O)cc(OC)cc1OC (stereo not given)	–	-10.5
COc1cc(O)c(C(CC(=O)N2CCC(Cc3ccccc3)CC2)c2ccc(OC)c(OC)c2)c(OC)c1 (stereo not given)	–	-5.36
COc1cc(O)c(C(CC(=O)N2CCC(c3ccccc3)CC2)c2ccc3c(c2)OCO3)c(OC)c1 (stereo not given)	inactive	–
COc1cc(C)nc(-n2nc(C)cc2OC)n1	14.4 µM (active)	–
CC1CCCN(C(=O)CC(c2ccc3c(c2)OCO3)c2c(O)cccc2Cl)C1 (stereo not given)	40.7 µM (active)	–
COc1cc(OC)c2c(c1)OC(=O)CC2c1ccc2c(c1)OCO2 (stereo not given)	–	-14.3
COCOc1cc(OC)cc(OC)c1C(CC(=O)N1CC(C)CC(C)C1)c1ccc2c(c1)OCO2 (stereo not given)	45.7 µM (active)	–
COc1cc(O)c(C(CC(=O)N2CCCCC2)c2ccc(C)cc2)c(OC)c1 (stereo not given)	–	-1.68
COc1cc(O)c(C(CC(=O)N2CCC(c3ccccc3)CC2)c2ccc(C)cc2)c(OC)c1 (stereo not given)	–	-9.66
COc1cc(O)c(C(CC(=O)N2CCCC(C)C2)c2ccc(C(C)C)cc2)c(OC)c1 (stereo not given)	25.7 µM (active)	–
COc1cc(O)c(C(CC(=O)N2CCC(C)CC2)c2ccc(OC)c(OC)c2)c(OC)c1 (stereo not given)	–	23
COc1cc(O)c(C(CC(=O)N2CCOCC2)c2ccc3c(c2)OCO3)c(OC)c1 (stereo not given)	–	21.6
COc1cc(O)c(C(CC(=O)N2CCCC(CN3CCCCC3)C2)c2ccc3c(c2)OCO3)c(OC)c1 (stereo not given)	–	-3.73
C#CCOc1cc(OC)cc(OC)c1C(CC(=O)N1CCCC(C)C1)c1ccc2c(c1)OCO2 (stereo not given)	45.7 µM (active)	–
Cc1cc(C)n(-c2nc(SCC(=O)O)c3c4c(sc3n2)CCCC4)n1	16.2 µM (active)	–
COCC1CCCN(C(=O)CC(c2ccc3c(c2)OCO3)c2c(O)cc(OC)cc2OC)C1 (stereo not given)	–	-15.9
O=C(/C=C/c1ccc(S(=O)(=O)N2CCOCC2)cc1)NC(=S)Nc1ccc(N2CCOCC2)cc1	20.4 µM (active)	–
C[C@H]1O[C@@H](O[C@H]2[C@@H](O)C[C@@H](O[C@H]3[C@@H](O)C[C@H](O[C@H]4CC[C@@]5(C)[C@H](CC[C@@H]6[C@@H]5CC[C@]5(C)[C@@H](C7=CC(=O)OC7)CC[C@]65O)C4)O[C@@H]3C)O[C@@H]2C)C[C@H](O)[C@@H]1O	–	-3.54
COc1cc(O)c(C(CC(=O)N2CCc3ccccc32)c2ccc3c(c2)OCO3)c(OC)c1 (stereo not given)	–	-14.2
